# Results as given in PubChem BioAssay (NCATS).
# Results filed as inconclusive are left out. Calls of active or inactive are those of the source. The call rests on the fitted dose curve; in most records, active means well fitted cell-killing curve with a large enough effect; inconclusive means small, poorly fitted or top-dose-only effect; inactive means flat fitted curve, though single readings scatter.
# Test: Quantitative highthroughput screen to assess conditional lethalithy of NOMO1 cells grown in RPMI1640 with dialyzed fetal bovine serum (RPMI+ds) (AID 1963877); further: nearly all actives have a fitted effect of over 30% in size;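 on viability: 100% = DMSO control wells and 0% = empty wells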
# Conditions: NOMO1 in RPMI+dialyzed FBS viability, ATP luminescence, 48 h; series mostly up to 45.8 µM; viability: at the top concentration
# Method in brief: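 Each medium arm—HPLM with 10% dialyzed FBS, or RPMI1640 with 5 mM glucose and 10% untreated or dialyzed FBS—was screened against an 11-point, 3-fold compound titration for 48 h at 37 °C, with CellTiter-Glo luminescence as endpoint.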
# Potency means the concentration at half of the fitted maximal effect.
SMILES,Potency,viability
Oc1ccc(-c2nc(-c3ccc(F)cc3)c(-c3ccncc3)[nH]2)cc1,13.2 µM (active),–
Cc1c(C(=O)Nc2ccc(N3C[C@@H](C)O[C@@H](C)C3)nc2)cccc1-c1ccc(OC(F)(F)F)cc1,11.8 µM (active),–
CC(C)NCC(O)c1ccc(NS(C)(=O)=O)cc1 (stereo not given),–,128% (inactive)
COc1ccc(C2CNC(=O)C2)cc1OC1CCCC1 (stereo not given),–,94.5% (inactive)
CCn1c(-c2nonc2N)nc2cncc(CNC3CCNCC3)c21,18.7 µM (active),–
Cc1ncc([N+](=O)[O-])n1CCO,–,98.9% (inactive)
C=C(C)[C@@H]1CC[C@]2(C)CC[C@]3(C)[C@H](CC[C@@H]4[C@@]5(C)CC[C@H](O)C(C)(C)[C@H]5CC[C@]43C)[C@@H]12,–,96.8% (inactive)
C[Se]CCC(N)C(=O)O (stereo not given),–,98.9% [at 92.2 µM] (inactive)
COc1ccc2c(c1)c(CC(=O)OCC(=O)O)c(C)n2C(=O)c1ccc(Cl)cc1,–,93.3% (inactive)
O=c1cc(N2CCOCC2)oc2c(-c3cccc4c3sc3ccccc34)cccc12,–,85.4% (inactive)
CC(C)[C@H](N)C(=O)OCCOCn1cnc2c(=O)[nH]c(N)nc21,–,103% (inactive)
COc1cc2ncnc(Nc3cccc(Br)c3)c2cc1OC,–,95.4% (inactive)
NS(=O)(=O)c1cccc2c1C(=O)c1cccc(O)c1C2=O,23.5 µM (active),–
Cn1cc(C[C@@H](N)C(=O)O)c2ccccc21,–,86.6% [at 23.2 µM] (inactive)
CCCn1c(=O)c2[nH]c(C34CC5CC3C[C@@H](C5)C4)nc2n(CCC)c1=O,–,111% (inactive)
CC(C)(OCc1nn(Cc2ccccc2)c2ccccc12)C(=O)O,–,105% (inactive)
O=c1cc(-c2cccc3c2Sc2ccccc2S3)oc(N2CCOCC2)c1,–,95.2% (inactive)
COc1cc2c(Nc3ccc(Cl)c(Cl)c3F)ncnc2cc1OCC1C[C@@H]2CN(C)C[C@@H]2C1 (stereo not given in full),23.4 µM (active),–
CN(C)c1nc(N(C)C)nc(N(C)C)n1,–,105% (inactive)
O=C(Nc1ncc(SCCN2CCCC2)s1)[C@]1(c2ccc(S(=O)(=O)C3CC3)cc2)C[C@@H]1C1CCCCC1,23.5 µM (active),–
C[C@H](CCC(=O)O)[C@H]1CCC2C3C[C@H](O)[C@@H]4C[C@H](O)CC[C@]4(C)C3CC[C@@]21C (stereo not given in full),–,107% (inactive)
CCN(CC)CCNC(=O)c1ccc2nc(-c3ccccc3)c(-c3ccc(CN4CCC(n5c(=O)[nH]c6ccccc65)CC4)cc3)nc2c1,11.8 µM (active),–
Oc1cc2c(cc1O)C1c3ccc(O)c(O)c3OCC1(O)C2 (stereo not given),–,103% (inactive)
COc1cc(NS(=O)(=O)c2ccc(N)cc2)nc(OC)n1,–,97.4% (inactive)
CCc1cc(C(N)=S)ccn1,–,107% (inactive)
